What all share (test): DAPPL (digital affinity profiling via proximity ligation, sequencing); 10 mM Tris-HCl pH 7.5, 50 mM NaCl, 1 mM DTT, 4% glycerol, room temperature, 30 min; GST-TFs on glutathione beads, 16-mer random dsDNA library, 0.1% formaldehyde crosslink after washing; high values mean tight binding
One assay has as its target T1, FEV (Homo sapiens, UniProt Q99581 1-238).
T1 sequence: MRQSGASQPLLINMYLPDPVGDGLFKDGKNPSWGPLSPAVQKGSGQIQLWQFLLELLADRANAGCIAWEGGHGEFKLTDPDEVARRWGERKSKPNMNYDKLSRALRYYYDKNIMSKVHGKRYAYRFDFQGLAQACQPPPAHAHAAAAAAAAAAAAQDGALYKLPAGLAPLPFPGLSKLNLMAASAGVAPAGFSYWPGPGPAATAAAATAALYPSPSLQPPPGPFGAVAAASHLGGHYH
Particulars: protein: recombinant; tags: N-terminal GST; dsDNA, one strand shown. In outline: (§1)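 Each value of binding signal is a hexamer's read frequency for a factor divided by the same hexamer's frequency in the tag-only sample. Barcoded, bead-captured GST fusions of human transcription factors made in yeast were pooled with that sample and incubated with 200 nmole of a random double-stranded 16-mer DNA library in Tris/NaCl/DTT/glycerol buffer at room temperature for 30 min. Washing, 0.1% formaldehyde crosslinking, proximity ligation, PCR and Illumina NextSeq500 sequencing followed.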

For the next assay, the target named is ETV5 (Homo sapiens, UniProt P41161 1-510). The following applies: protein: recombinant; tags: N-terminal GST; dsDNA, one strand shown. In outline: as §1
ETV5, sequence (P41161 whole entry): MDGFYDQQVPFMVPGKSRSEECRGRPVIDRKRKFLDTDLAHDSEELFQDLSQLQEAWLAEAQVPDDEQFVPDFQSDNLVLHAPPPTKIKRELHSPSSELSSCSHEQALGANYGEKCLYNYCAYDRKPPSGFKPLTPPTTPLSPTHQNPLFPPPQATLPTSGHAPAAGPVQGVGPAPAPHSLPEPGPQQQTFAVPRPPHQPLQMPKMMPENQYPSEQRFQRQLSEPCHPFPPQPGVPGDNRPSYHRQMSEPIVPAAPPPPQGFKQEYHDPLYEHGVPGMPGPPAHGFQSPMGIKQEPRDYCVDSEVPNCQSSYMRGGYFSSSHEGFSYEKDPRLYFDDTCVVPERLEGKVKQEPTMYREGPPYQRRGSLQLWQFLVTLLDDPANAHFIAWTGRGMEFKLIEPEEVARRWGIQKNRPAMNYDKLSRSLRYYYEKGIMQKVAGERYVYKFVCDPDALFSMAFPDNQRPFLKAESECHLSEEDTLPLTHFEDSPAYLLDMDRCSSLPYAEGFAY
A further assay deals with HSF1 (Homo sapiens, UniProt Q00613 1-529). The following applies: protein: recombinant; tags: N-terminal GST; chain copies: 3; dsDNA, one strand shown. The method in brief:
as §1

The next assay deals with T2, SPIC (Homo sapiens, UniProt Q8N5J4 1-248).
T2 sequence: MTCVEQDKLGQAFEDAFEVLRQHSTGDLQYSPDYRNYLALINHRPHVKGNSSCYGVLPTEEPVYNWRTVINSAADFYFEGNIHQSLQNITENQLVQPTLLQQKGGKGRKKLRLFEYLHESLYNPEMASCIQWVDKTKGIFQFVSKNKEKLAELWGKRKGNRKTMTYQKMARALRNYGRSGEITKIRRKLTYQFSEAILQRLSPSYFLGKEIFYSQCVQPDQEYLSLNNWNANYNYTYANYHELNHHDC
The following applies: protein: recombinant; tags: N-terminal GST; dsDNA, one strand shown. The method in brief: as §1

For the next assay, the target named is ELF4 (Homo sapiens, UniProt Q99607 1-663). Particulars: protein: recombinant; tags: N-terminal GST; dsDNA, one strand shown. In outline: as §1
ELF4, sequence (Q99607 whole entry): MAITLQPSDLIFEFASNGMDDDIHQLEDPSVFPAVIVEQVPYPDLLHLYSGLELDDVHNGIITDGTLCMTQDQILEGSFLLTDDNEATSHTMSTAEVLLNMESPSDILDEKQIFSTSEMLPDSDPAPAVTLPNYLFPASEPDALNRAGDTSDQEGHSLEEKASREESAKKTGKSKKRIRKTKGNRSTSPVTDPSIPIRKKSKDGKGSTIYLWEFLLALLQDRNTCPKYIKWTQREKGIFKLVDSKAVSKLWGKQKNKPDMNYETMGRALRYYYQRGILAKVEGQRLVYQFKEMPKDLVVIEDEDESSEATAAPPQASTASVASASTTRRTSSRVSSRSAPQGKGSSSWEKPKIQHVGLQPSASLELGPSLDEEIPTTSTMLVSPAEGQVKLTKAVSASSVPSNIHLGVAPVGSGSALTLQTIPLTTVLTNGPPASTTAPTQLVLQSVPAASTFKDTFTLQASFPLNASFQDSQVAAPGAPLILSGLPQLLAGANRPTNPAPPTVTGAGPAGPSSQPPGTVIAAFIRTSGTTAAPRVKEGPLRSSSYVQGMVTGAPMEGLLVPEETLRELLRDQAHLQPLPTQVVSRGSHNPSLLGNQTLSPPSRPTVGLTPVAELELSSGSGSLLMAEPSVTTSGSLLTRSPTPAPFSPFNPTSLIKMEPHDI
The target of another assay is T3, ELK4 (Homo sapiens, UniProt P28324-2 1-405).
T3 sequence: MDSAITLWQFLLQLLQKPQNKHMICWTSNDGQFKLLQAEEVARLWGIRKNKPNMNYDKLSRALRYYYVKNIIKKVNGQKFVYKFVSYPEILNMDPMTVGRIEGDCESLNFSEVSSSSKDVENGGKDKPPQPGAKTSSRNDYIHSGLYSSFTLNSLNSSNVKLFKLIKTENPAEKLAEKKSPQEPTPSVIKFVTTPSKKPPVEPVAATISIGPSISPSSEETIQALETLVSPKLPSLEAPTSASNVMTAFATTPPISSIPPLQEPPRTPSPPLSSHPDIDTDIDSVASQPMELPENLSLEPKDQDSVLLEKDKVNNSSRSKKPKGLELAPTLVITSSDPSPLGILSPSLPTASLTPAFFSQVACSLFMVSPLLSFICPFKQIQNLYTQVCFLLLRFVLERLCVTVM
Particulars: protein: recombinant; tags: N-terminal GST; dsDNA, one strand shown. The method in brief:
as §1

Another assay addresses T4, ETV2 (Homo sapiens, UniProt O00321 1-342).
T4 sequence: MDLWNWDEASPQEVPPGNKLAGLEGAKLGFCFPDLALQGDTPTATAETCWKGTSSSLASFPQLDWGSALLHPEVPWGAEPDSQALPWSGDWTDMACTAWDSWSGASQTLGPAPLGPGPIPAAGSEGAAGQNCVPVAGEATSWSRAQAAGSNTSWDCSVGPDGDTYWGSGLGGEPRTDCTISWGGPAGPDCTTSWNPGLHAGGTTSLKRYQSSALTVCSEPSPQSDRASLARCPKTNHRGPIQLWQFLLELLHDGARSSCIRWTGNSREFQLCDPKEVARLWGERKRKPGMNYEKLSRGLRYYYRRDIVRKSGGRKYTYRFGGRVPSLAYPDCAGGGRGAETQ
Particulars: protein: recombinant; tags: N-terminal GST; dsDNA, one strand shown. The method in brief:
as §1

For another assay, the target named is T5, ELF3 (Homo sapiens, UniProt P78545 1-371).
T5 sequence: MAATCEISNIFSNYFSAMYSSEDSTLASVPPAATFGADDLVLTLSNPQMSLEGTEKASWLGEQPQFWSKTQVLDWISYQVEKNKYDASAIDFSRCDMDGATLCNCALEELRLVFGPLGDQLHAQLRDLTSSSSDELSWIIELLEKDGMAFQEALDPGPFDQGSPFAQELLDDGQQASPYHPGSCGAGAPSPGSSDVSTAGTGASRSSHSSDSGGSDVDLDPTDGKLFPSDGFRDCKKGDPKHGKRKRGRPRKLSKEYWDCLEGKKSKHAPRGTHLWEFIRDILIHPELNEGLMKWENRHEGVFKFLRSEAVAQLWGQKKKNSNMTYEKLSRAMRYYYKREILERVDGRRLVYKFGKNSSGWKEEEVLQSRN
The following applies: protein: recombinant; tags: N-terminal GST; dsDNA, one strand shown. The method in brief: as §1

The next assay has as its target CRX (Homo sapiens, UniProt O43186 1-299). The following applies: protein: recombinant; tags: N-terminal GST; dsDNA, one strand shown. In outline:
as §1

Another assay addresses ETV1 (Homo sapiens, UniProt P50549 1-477). The following applies: protein: recombinant; tags: N-terminal GST; dsDNA, one strand shown. The method in brief: as §1
In the next assay the target is T6, ERF (Homo sapiens, UniProt P50548 1-548).
T6 sequence: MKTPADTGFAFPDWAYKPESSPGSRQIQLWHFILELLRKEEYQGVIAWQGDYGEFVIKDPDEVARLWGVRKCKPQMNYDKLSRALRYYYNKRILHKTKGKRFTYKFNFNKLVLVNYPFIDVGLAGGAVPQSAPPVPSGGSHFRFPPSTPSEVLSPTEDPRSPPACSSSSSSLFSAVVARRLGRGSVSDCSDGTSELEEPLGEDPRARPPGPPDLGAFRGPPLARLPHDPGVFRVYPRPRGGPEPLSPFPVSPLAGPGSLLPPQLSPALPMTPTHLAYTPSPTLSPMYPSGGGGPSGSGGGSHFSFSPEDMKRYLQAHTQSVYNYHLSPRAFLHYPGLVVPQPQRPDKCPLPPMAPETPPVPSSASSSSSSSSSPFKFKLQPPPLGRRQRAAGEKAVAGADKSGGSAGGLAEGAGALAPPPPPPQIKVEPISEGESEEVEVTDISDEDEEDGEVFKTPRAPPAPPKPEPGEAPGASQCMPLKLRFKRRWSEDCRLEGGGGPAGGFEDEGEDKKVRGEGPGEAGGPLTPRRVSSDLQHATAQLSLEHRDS
Particulars: protein: recombinant; tags: N-terminal GST; dsDNA, one strand shown. The method in brief:
as §1

Another assay concerns the target T7, ETV3L (Homo sapiens, UniProt Q6ZN32 1-361).
T7 sequence: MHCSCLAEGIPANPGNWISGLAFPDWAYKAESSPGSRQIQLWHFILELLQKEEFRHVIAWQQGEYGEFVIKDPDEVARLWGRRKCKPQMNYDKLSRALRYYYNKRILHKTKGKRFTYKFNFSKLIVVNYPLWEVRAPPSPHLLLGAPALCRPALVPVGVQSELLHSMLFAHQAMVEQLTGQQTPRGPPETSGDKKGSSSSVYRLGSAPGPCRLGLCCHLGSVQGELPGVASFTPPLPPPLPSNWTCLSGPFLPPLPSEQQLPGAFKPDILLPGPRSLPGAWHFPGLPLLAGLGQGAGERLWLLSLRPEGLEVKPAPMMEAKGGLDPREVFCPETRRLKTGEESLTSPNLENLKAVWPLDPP
The following applies: protein: recombinant; tags: N-terminal GST; dsDNA, one strand shown. The method in brief: as §1

A further assay concerns the target T8, ETS2 (Homo sapiens, UniProt P15036 1-469).
T8 sequence: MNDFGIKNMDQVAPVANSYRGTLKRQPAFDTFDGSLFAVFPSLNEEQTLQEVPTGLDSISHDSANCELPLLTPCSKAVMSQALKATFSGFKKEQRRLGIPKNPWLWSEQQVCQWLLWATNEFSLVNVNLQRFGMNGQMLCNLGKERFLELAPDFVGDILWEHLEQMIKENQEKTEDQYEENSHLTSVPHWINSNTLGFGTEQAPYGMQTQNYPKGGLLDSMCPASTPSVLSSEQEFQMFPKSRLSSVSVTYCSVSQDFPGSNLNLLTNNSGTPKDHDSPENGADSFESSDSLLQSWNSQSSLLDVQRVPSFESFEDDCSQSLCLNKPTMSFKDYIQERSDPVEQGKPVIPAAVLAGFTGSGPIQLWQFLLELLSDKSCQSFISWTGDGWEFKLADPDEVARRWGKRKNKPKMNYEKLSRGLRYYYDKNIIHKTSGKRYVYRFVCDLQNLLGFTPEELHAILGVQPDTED
The following applies: protein: recombinant; tags: N-terminal GST; dsDNA, one strand shown. In outline: as §1

Another assay deals with T9, SPDEF (Homo sapiens, UniProt O95238 1-335).
T9 sequence: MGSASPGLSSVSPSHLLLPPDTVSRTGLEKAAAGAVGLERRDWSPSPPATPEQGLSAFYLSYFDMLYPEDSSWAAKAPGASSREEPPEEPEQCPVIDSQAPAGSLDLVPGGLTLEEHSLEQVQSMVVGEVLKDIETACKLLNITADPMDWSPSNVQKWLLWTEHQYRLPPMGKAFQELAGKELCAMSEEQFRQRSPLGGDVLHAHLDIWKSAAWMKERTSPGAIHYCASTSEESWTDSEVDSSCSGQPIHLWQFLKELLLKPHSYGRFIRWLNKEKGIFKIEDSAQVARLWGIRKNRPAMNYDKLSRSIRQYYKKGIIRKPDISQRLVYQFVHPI
Particulars: protein: recombinant; tags: N-terminal GST; dsDNA, one strand shown. In outline:
as §1

Another assay deals with T10, ETV7 (Homo sapiens, UniProt Q9Y603 1-341).
T10 sequence: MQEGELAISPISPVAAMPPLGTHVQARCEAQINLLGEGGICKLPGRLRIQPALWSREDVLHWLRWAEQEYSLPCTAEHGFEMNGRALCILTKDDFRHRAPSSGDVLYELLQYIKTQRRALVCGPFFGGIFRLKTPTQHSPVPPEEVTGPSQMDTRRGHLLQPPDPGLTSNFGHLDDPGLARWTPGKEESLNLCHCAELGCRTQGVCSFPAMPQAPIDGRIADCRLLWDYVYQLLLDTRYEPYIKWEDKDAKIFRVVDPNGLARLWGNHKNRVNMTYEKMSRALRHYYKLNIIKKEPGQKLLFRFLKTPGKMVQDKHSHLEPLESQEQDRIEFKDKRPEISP
The following applies: protein: recombinant; tags: N-terminal GST; dsDNA, one strand shown. In outline:
as §1

A further assay deals with T11, ELF5 (Homo sapiens, UniProt Q9UKW6-2 1-255).
T11 sequence: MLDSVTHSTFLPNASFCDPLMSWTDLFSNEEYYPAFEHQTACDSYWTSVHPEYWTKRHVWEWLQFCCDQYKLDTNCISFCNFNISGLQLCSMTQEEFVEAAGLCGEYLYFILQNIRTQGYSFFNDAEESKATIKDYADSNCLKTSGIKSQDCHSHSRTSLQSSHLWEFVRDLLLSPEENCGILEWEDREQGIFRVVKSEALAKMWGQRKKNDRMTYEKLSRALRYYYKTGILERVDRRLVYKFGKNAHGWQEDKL
Particulars: protein: recombinant; tags: N-terminal GST; dsDNA, one strand shown. The method in brief:
as §1

In the next assay the target is T12, ETV3 (Homo sapiens, UniProt P41162-2 1-143).
T12 sequence: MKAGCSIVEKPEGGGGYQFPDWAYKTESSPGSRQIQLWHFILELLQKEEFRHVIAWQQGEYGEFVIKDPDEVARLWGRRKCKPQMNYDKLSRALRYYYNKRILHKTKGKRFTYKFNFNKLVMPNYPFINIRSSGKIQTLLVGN
The following applies: protein: recombinant; tags: N-terminal GST; dsDNA, one strand shown. In outline: as §1

A further assay concerns the target ETV6 (Homo sapiens, UniProt P41212 1-452). Particulars: protein: recombinant; tags: N-terminal GST; dsDNA, one strand shown. The method in brief:
as §1

CRX, sequence (O43186 whole entry): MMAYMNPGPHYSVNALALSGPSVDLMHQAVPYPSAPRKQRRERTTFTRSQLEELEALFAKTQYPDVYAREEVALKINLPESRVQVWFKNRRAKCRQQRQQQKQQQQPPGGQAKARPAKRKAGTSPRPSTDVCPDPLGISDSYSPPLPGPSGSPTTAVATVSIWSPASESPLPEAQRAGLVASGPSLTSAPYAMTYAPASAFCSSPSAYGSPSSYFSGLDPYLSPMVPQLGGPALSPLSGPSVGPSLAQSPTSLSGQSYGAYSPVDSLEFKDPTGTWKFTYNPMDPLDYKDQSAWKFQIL
HSF1, sequence (Q00613 whole entry): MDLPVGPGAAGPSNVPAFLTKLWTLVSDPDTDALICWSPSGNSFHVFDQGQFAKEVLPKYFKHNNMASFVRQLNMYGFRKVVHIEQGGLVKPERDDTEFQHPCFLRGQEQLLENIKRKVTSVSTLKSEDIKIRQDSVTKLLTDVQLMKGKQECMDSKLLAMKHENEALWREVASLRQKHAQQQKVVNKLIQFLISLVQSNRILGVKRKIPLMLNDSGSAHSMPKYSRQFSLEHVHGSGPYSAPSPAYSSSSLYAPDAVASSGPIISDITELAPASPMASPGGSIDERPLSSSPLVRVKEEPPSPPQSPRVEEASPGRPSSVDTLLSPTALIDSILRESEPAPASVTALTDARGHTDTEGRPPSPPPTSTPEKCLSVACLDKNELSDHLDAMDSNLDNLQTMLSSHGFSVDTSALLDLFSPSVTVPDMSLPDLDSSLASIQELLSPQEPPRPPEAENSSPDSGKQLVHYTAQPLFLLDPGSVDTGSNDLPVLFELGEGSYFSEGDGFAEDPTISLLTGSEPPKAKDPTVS
ETV1, sequence (P50549 whole entry): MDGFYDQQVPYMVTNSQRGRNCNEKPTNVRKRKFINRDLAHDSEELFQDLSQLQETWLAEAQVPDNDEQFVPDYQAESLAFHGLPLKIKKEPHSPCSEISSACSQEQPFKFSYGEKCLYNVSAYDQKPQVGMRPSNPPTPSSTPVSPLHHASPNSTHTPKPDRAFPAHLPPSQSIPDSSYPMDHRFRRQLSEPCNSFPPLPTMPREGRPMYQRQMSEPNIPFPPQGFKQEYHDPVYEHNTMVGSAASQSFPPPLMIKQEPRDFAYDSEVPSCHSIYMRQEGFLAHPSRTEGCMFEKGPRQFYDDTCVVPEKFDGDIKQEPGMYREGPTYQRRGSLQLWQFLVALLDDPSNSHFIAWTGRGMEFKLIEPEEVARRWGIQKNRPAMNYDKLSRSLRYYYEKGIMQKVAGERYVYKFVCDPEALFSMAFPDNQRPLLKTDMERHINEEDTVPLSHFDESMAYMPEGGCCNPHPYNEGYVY
ETV6, sequence (P41212 whole entry): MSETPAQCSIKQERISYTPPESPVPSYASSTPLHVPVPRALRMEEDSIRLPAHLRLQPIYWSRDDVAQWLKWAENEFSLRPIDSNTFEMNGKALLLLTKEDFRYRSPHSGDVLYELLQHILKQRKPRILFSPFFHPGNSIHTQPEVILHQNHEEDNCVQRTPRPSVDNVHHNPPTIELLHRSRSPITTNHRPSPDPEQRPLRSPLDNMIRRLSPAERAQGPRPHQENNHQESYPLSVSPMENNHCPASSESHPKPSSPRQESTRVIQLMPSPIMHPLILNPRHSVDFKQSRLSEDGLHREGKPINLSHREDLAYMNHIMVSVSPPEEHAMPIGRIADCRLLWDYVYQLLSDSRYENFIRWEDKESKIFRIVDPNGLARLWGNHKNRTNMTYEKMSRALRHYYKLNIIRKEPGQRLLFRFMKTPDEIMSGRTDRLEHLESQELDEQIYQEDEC

For the sequence GATTCC, the binding signal in the assay with FEV is 1.09 fold enrichment (6-mer frequency, TF over GST control); with ETV5, 1.21 fold enrichment (6-mer frequency, TF over GST control); in the assay with HSF1, 1.34 fold enrichment (6-mer frequency, TF over GST control); with SPIC it was 1.18 fold enrichment (6-mer frequency, TF over GST control); in the assay with ELF4 it was 1.19 fold enrichment (6-mer frequency, TF over GST control); with ELK4, 1.13 fold enrichment (6-mer frequency, TF over GST control). Further, the binding signal in the assay with ETV2 is 1.13 fold enrichment (6-mer frequency, TF over GST control); with ELF3 it was 1.09 fold enrichment (6-mer frequency, TF over GST control); with CRX it was 1.15 fold enrichment (6-mer frequency, TF over GST control); with ETV1, 1.21 fold enrichment (6-mer frequency, TF over GST control); with ERF, 1.15 fold enrichment (6-mer frequency, TF over GST control); with ETV3L it was 1.22 fold enrichment (6-mer frequency, TF over GST control). Moreover, the binding signal was 1.14 fold enrichment (6-mer frequency, TF over GST control) with ETS2; 1.29 fold enrichment (6-mer frequency, TF over GST control) with SPDEF; 1.11 fold enrichment (6-mer frequency, TF over GST control) with ETV7; 1.21 fold enrichment (6-mer frequency, TF over GST control) in the assay with ELF5; 1.24 fold enrichment (6-mer frequency, TF over GST control) with ETV3; 1.14 fold enrichment (6-mer frequency, TF over GST control) with ETV6.

Source of the values: paper PMC7862700, “An all-to-all approach to the identification of sequence-specific readers for epigenetic DNA modifications on cytosine”.
